Inconclusive results are not listed. The source made the active and inactive calls. How the source made its calls, unless noted: active means hit-call score of the fitted dose curve at least 0.9, where 1 is the maximum; inconclusive means response in the unintended direction; inactive means score below 0.9.

Sequence of Thyroid hormone receptor alpha (Rattus norvegicus) + Thyroid hormone receptor beta (Rattus norvegicus) (P63059 whole entry, looked up): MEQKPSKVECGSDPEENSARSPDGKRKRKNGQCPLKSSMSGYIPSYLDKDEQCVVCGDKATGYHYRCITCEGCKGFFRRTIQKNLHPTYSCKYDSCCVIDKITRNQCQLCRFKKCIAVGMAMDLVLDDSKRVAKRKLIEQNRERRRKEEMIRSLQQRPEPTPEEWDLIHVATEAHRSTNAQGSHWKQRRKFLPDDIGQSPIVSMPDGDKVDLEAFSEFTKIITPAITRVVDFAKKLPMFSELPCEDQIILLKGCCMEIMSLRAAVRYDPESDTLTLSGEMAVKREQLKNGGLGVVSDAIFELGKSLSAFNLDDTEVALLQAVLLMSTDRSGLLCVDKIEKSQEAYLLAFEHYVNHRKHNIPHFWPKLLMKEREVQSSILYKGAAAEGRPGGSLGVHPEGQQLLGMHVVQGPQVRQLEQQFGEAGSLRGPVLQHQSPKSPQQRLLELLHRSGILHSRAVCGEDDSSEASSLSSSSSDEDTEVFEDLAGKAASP
Sequence of Thyroid hormone receptor alpha (Rattus norvegicus) + Thyroid hormone receptor beta (Rattus norvegicus) (P18113 whole entry, looked up): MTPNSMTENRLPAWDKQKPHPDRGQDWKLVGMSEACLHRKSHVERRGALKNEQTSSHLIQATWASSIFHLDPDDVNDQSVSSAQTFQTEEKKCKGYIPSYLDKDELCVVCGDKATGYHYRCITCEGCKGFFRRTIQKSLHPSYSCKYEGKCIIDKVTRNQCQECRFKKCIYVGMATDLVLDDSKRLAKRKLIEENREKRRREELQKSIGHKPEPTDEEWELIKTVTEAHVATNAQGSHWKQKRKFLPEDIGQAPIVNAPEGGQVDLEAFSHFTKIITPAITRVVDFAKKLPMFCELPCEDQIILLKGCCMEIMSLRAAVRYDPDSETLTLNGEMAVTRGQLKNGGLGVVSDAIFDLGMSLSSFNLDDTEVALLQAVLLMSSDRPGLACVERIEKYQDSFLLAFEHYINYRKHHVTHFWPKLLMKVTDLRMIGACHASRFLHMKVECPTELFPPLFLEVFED

Read-out in the first assay: not listed separately
As to the kind of experiment: CEETOX_H295R_ESTRADIOL_noMTC: CeeTox H295R High-throughput Steroidogenesis Assay for Estradiol, maximum tolerated concentration (MTC) filtered results only (AID 2283919; active means hit-call score of the fitted dose curve at least 0.9, where 1 is the maximum; inactive means score below 0.9). The settings on record: actives raise or lower the signal. In a few lines:
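H295R human adrenal cells pre-stimulated 48 h with 10 uM forskolin, then exposed 48 h to chemical (0.1% DMSO final). Estradiol in medium measured by HPLC-MS/MS after MTBE extraction and dansyl derivatization; bidirectional fit versus DMSO, concentrations not MTT-filtered.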
Regarding `CCOC(=O)c1ccccc1N`, the call was inactive.

Take `CCOP(=S)(OCC)SCS(=O)(=O)CC`: the compound was classed as inactive.

On to `CCOc1ccc(C(C)(C)COCc2cccc(Oc3ccccc3)c2)cc1`, for which the call was inactive.

Read-out in the next assay: not listed separately
As to the kind of experiment: CEETOX_H295R_PROG_noMTC: CeeTox H295R High-throughput Steroidogenesis Assay for Progesterone (PROG), maximum tolerated concentration (MTC) filtered results only (AID 2283920; active means hit-call score of the fitted dose curve at least 0.9, where 1 is the maximum; inactive means score below 0.9). Conditions: actives raise or lower the signal. The procedure, abridged:
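H295R cells, prestimulated 48 h with 10 uM forskolin, exposed 48 h to chemical in 0.1% DMSO. Medium progesterone quantified by MTBE extraction and HPLC-MS/MS; bidirectional fit versus DMSO, concentrations not MTT-filtered.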
Regarding `CCOC(=O)c1ccccc1N`, the outcome was inactive.

Take `CCOP(=S)(OCC)SCS(=O)(=O)CC`: the outcome was inactive.

In the case of `CCOc1ccc(C(C)(C)COCc2cccc(Oc3ccccc3)c2)cc1`, the outcome was inactive.

In the case of `CCOC(=O)c1ccccc1C(=O)OCC`, the outcome was inactive.

Read-out in another assay: not listed separately
As to the kind of experiment: CEETOX_H295R_ESTRONE_noMTC: CeeTox H295R High-throughput Steroidogenesis Assay for Estrone, maximum tolerated concentration (MTC) filtered results only (AID 2283921; active means hit-call score of the fitted dose curve at least 0.9, where 1 is the maximum; inactive means score below 0.9). Conditions: actives raise or lower the signal. In a few lines:
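H295R cells prestimulated 48 h with 10 uM forskolin, then exposed 48 h to chemical in 0.1% DMSO; medium estrone measured by HPLC-MS/MS after MTBE extraction and dansyl derivatization, fitted bidirectionally versus DMSO without MTT-based MTC filtering.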
Take `CCOC(=O)c1ccccc1N`: the compound was called inactive.

In the case of `CCOP(=S)(OCC)SCS(=O)(=O)CC`, the outcome was inactive.

With `CCOc1ccc(C(C)(C)COCc2cccc(Oc3ccccc3)c2)cc1`, the call was inactive.

For the next assay, the target named is PGR (gene 5241) (UniProt P06401). As to the kind of experiment: TOX21_PR_BLA_Followup_Antagonist_ratio: Tox21 HEK293 Progesterone Receptor (PR) Antagonism Beta-lactamase Follow-Up Assay, Ratio (AID 2283934).
Sequence of PGR (gene 5241) (P06401 whole entry, looked up): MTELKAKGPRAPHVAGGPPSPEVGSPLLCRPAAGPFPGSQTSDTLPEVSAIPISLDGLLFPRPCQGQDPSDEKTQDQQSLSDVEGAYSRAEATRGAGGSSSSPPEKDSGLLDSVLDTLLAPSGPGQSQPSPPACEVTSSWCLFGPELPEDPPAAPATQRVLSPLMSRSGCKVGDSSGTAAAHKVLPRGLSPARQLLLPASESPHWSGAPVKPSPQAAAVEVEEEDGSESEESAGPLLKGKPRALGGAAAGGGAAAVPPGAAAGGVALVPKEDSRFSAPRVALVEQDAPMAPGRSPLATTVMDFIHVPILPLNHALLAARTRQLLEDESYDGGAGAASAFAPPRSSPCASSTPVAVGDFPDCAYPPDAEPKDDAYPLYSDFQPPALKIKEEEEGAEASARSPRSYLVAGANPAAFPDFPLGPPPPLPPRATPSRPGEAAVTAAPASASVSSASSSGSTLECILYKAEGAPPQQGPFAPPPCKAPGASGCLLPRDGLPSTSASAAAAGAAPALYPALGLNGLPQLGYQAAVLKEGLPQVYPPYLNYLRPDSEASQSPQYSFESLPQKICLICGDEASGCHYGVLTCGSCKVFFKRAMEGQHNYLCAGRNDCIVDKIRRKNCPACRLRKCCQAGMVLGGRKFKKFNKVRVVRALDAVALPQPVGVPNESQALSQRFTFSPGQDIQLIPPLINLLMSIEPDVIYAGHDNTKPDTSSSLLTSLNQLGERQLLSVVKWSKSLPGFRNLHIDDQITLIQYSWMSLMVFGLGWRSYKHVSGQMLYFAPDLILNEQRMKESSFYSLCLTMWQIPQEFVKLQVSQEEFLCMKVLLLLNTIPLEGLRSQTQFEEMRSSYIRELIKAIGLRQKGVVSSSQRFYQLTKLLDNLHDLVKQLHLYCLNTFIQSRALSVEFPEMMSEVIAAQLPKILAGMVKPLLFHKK
Conditions: not given
In a few lines:
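Antagonist mode used 1 nM R5020 (final) as agonist on a beta-lactamase reporter line in HEK293T cells. Activity was taken from the substrate cleavage ratio after 16 hr exposure.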
As for `CCOP(=S)(Oc1ccc([N+](=O)[O-])cc1)c1ccccc1` (stereo not drawn), the AC50 is 5.36 µM (active).

Regarding `CO/N=C(/C(=O)OC)c1ccccc1COc1ccccc1C`, the half-maximal activity concentration (AC50) is 37.1 µM (active).

As for `O=S1(=O)OCC2C(CO1)C1(Cl)C(Cl)=C(Cl)C2(Cl)C1(Cl)Cl` (stereo not drawn), the AC50 was 24.2 µM (active).

On to `CCOP(=S)(OCC)SCSc1ccc(Cl)cc1`, for which the AC50 was 9.94 µM (active).

System in a further assay: not listed separately
As to the kind of experiment: TOX21_PR_BLA_Followup_Agonist_viability: Viability Assessment in the Tox21 HEK293 Progesterone Receptor (PR) Agonism Beta-lactamase Follow-Up Assay (AID 2283935).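 Further: signal loss means lower viability so actives are cytotoxic.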
Conditions: not given
The procedure, abridged: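 Multiplexed viability counter-screen: ATP-coupled luciferase signal measured after 30 min at room temperature, following 16 hr compound treatment of PR-UAS-bla HEK293T cells grown in charcoal-stripped serum.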
With `CO/N=C(/C(=O)OC)c1ccccc1COc1ccccc1C`, the outcome was inactive.

Take `O=S1(=O)OCC2C(CO1)C1(Cl)C(Cl)=C(Cl)C2(Cl)C1(Cl)Cl` (stereo not drawn): the compound was called inactive.

Turning to `CCOP(=S)(OCC)SCSc1ccc(Cl)cc1`, the result was inactive.

System in the next assay: not listed separately
As to the kind of experiment: TOX21_PR_BLA_Followup_Antagonist_viability: Viability Assessment in the Tox21 HEK293 Progesterone Receptor (PR) Antagonism Beta-lactamase Follow-Up Assay (AID 2283936).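 Further: cells exposed to compound with R5020 agonist for 16 h; hits lower the luminescence signal meaning cytotoxicity.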
Conditions: not given
On the procedure: TOX21_PR_BLA_Followup is a secondary assay for specificity for the TOX21_PR_BLA_Agonist assay. To differentiate true PR agonists from cytotoxic substances, this follow up assay is multiplexed with a cell viability assay. The compounds were also tested for auto fluorescence that may interfere with the biological target readout resulting in potential false positives and/or negatives. To identify the compounds that stimulate PR signaling, a PR-UAS-bla GripTite cell line i.e. PR-UAS-bla HEK293T (Invitrogen, Carlsbad, CA, USA) containing a beta-lactamase reporter gene under the control of an UAS response element was used to screen Tox21 10K compound library. The cytotoxicity of the Tox21 compound library against the PR-bla cell line was tested in parallel by measuring the cell viability using CellTiter-Glo assay in the same wells. TOX21_PR_BLA_Followup_Antagonist_viability is a component of the TOX21_PR_BLA_Followup_Antagonist assay. This component measures cell viability using the CellTiter-Glo Luciferase-coupled ATP quantitation.TOX21_PR_BLA_Followup_Antagonist_viability used a type of viability reporter where loss-of-signal activity can be used to understand changes in the cell viability. Furthermore, this assay endpoint can be referred to as a secondary readout, because this assay has produced multiple assay endpoints where this one serves a viability function. To generalize the intended target to other relatable targets, this assay endpoint is annotated to the cell cycle intended target family, where the subfamily is cytotoxicity.
Assay Protocol: PR-UAS-bla HEK293T cells were dispensed at 3,000 cells/4 uL of assay medium containing 2% charcoal stripped FBS per well into black wall/clear-bottom 1536-well plates using a Multidrop Combi (ThermoFisher Scientific, Waltham, MA) dispenser. After the assay plates were incubated at a 37C and 5% CO2 for 4 hr, 23 nL of compounds dissolved in DMSO, positive controls or DMSO only was transferred to the assay plate by a Pintool station (Kalypsys, San Diego, CA), followed by addition of 1 uL of R5020 in assay medium using a Flying Reagent Dispenser (FRD, Aurora Discovery, San Diego, CA). The plates were incubated at 37C and 5% CO2 for 16 hr. Then 1 uL of LiveBLAzer B/G FRET substrate was added using a Flying Reagent Dispenser, the plates were incubated at room temperature for 2 hours, and fluorescence intensity was measured by an Envision plate reader (PerkinElmer, Shelton, CT). For cell viability readout that measures cytotoxicity, 4 uL/well of CellTiter-Glo reagent was added into the assay plates using a FRD. After 30 min incubation at room temperature, the luminescence intensity in the plates was measured using a ViewLux (PerkinElmer) plate reader.
Take `CCOP(=S)(Oc1ccc([N+](=O)[O-])cc1)c1ccccc1` (stereo not drawn): the compound was called inactive.

For `CO/N=C(/C(=O)OC)c1ccccc1COc1ccccc1C`, the result was inactive.

`O=S1(=O)OCC2C(CO1)C1(Cl)C(Cl)=C(Cl)C2(Cl)C1(Cl)Cl` (stereo not drawn): the result was inactive.

Take `CCOP(=S)(OCC)SCSc1ccc(Cl)cc1`: the outcome was inactive.

In the next assay the target is PGR (gene 5241) (UniProt P06401). As to the kind of experiment: TOX21_PR_LUC_Followup_Antagonist: Tox21 HEK293 Progesterone Receptor (PR) Antagonism Luciferase Follow-Up Assay (AID 2283938).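 Further: curve fitted upward as signal gain over DMSO baseline despite antagonist label.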
Conditions: not given
The procedure, abridged:
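Luminescence from ONE-Glo reagent, measured after 30 min at room temperature, served as readout. Cells (HEK293 carrying PR-A-luc) had been treated 16 h at 37C with DMSO-dissolved compounds. Activity was fitted against DMSO controls.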
For `CCOP(=S)(Oc1ccc([N+](=O)[O-])cc1)c1ccccc1` (stereo not drawn), the AC50 was 7.8 µM (active).

As to `CO/N=C(/C(=O)OC)c1ccccc1COc1ccccc1C`, the AC50 was 31.5 µM (active).

In the case of `O=S1(=O)OCC2C(CO1)C1(Cl)C(Cl)=C(Cl)C2(Cl)C1(Cl)Cl` (stereo not drawn), the AC50 is 27.1 µM (active).

`CCOP(=S)(OCC)SCSc1ccc(Cl)cc1`: the AC50 is 20.4 µM (active).

A further assay concerns the target Thyroid hormone receptor alpha (Rattus norvegicus) + Thyroid hormone receptor beta (Rattus norvegicus) (UniProt P18113+P63059). As to the kind of experiment: TOX21_TR_LUC_GH3_Agonist_Followup: Tox21 GH3 Thyroid Hormone Receptor Agonism Luciferase Follow-Up Assay (AID 2283939).
Conditions: not given
On the procedure: TOX21_TR_LUC_GH3_Agonist_Followup is a secondary assay for specificity for the TOX21_TR_LUC_GH3_Agonist assay. TOX21_TR_LUC_GH3_Agonist_Followup is a cell-based, single-readout assay that uses GH3, a rat pituitary gland cell line, with measurements taken at 28 hours after chemical dosing in a 1536-well plate.TOX21_TR_LUC_GH3_Agonist_Followup is one of one assay component(s) measured or calculated from the TOX21_TR_LUC_GH3_Agonist_Followup assay. It is designed to make measurements of luciferase induction, a form of inducible reporter, as detected with bioluminescence signals by […] technology.Data from the assay component TOX21_TR_LUC_GH3_Agonist_Followup was analyzed into 1 assay endpoint. This assay endpoint, TOX21_TR_LUC_GH3_Agonist_Followup, was analyzed in the positive analysis fitting direction relative to DMSO as the negative control and baseline of activity. Using a type of inducible reporter, gain-of-signal activity can be used to understand changes in the reporter gene as they relate to the gene THRA and THRB in the GH3 cell line using a luciferase reporter. Furthermore, this assay endpoint can be referred to as a primary readout, because the performed assay has only produced 1 assay endpoint. This assay endpoint is designated followup because it was a confirmatory screen following the primary qHTS assay.
Cell Media Required: Growth (90% DMEM/F-12, 10% Fetal Bovine Calf Serum, 100U/ml Penicillin, 100 ug/ml Streptomycin), Assay (10ng/mL sodium selenite, 10 ug/mL humanapo-transferrin, 10 uM ethanolamine, 10 ug/mL insulin, 500 ug/mL bovine serum albumin (BSA))Assay Protocol: Cells were seeded at 1,500/well in 5 uL (agonist mode) and 4 uL (antagonist mode) of the assay medium in 1,536-well white/solid plates (Greiner Bio-One North America) using a Multi drop Combi (Thermo Fisher Scientific) dispenser. Chemical samples were serially diluted in DMSO, yielding 15 concentrations for testing. […]
In the case of `CC(Cc1ccc(OCC(=O)O)cc1)NCC(O)c1csc(C(F)(F)F)n1` (stereo not drawn), the outcome was inactive.

As to `CCC1(c2ccccc2)C(=O)N=C(O)NC1=O` (stereo not drawn), the result was inactive.

Consider `O=C(O)C(Cl)Cl`, for which the outcome was inactive.

As usually defined, the AC50 is the midpoint of the concentration-response curve, whichever way the signal moves.

For the origin of these results see PubChem BioAssay (EPA / NIEHS).
